From PubChem
Shown are actives, neighbours in structure and some others; about 4.7% of the full set was active somewhere.
D1 antag: Antagonist of Human D 1 Dopamine Receptor: qHTS; D(1A) dopamine receptor (Homo sapiens), P21728; HEK293 TREx D1 cells, calcium flux, dopamine EC80; stronger effect = lower value; activity change, negative = inhibition, % at 10 µM; actives 3.2% (n = 360,000); in the data active means activity change below about -30%
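Calcium flux readout: force-coupled, inducible Hek293 Trex D1 line, cells induced overnight at 30 C with tetracycline, dye-loaded 30–90 min at RT. Antagonism scored against EC80 dopamine challenge given 180 s after compound.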
TRHR PAM: qHTS for Small Molecule Agonists and Allosteric Enhancers of Human TRH Receptor: Primary Screen for Enhancers; Thyrotropin-releasing hormone receptor (Homo sapiens), P34981; TRHR cells, fluo-8 calcium fluorescence, EC20 TRH enhancement; enhancement, % at 2 µM; actives 0.66% (n = 360,000); in the data active means enhancement above about 30%
Target sequence (P34981 whole entry, looked up): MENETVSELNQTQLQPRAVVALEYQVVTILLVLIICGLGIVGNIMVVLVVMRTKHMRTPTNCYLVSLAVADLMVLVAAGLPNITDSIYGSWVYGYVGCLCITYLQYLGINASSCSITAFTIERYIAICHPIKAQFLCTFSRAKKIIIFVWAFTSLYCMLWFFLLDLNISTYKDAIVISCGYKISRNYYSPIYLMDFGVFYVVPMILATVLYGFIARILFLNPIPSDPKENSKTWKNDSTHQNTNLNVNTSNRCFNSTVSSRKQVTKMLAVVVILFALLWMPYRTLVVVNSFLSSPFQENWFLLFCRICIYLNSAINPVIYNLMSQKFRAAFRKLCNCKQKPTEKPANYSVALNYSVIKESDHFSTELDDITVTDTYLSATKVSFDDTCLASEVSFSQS
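TRHR-expressing cells loaded with fluo-8 calcium dye were read kinetically (ex 480/em 530) during compound addition, then stimulated with an EC20 of TRH (10 nM final). Enhancement of the Gq-mediated intracellular calcium response was scored.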
D1 agonist: Allosteric Agonists of the Human D1 Dopamine Receptor: qHTS | HEK293 T-REx D1 cells, calcium flux, agonist mode | activation, % at 2 µM | actives 1% (n = 360,000) | AID 504660, 2011
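Inducible HEK293 T-REx D1 cells, force-coupled to calcium signalling, were plated at 4000 cells/well with tetracycline and held overnight at 30 C. After no-wash calcium dye loading, compound-evoked calcium rise over 180 s flagged agonists.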
TRHR agonist: qHTS for Small Molecule Agonists and Allosteric Enhancers of Human TRH Receptor: Primary Screen for Agonists; Thyrotropin-releasing hormone receptor (Homo sapiens), P34981; TRHR cells, calcium flux fluo-8, FDSS agonist mode; activation, % at 2 µM; actives 0.18% (n = 360,000); AID 493084, 2011
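Read-out: compound-evoked intracellular calcium rise in TRHR cells, fluo-8 dye, kinetic FDSS fluorescence at 1 s/cycle following a 10-cycle baseline. Cells cultured overnight before dye loading (30 min–1.5 h, RT).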
D1 potentiator: Potentiators of Human D1 Dopamine Receptor: qHTS; D(1A) dopamine receptor (Homo sapiens), P21728; HEK293 TREx D1 cells, calcium flux, dopamine EC20 potentiation; potentiation, % at 10 µM; actives 0.036% (n = 360,000); AID 504651, 2011; in the data active means potentiation above about 30%
A number is an active result; n = inactive; x = no result given; ! = a repeat was not active. Unless noted, no stated cut-off is given here; in the data, active means activation above about 30%; inactive means the rest.

SMILES	D1 antag	TRHR PAM	D1 agonist	TRHR agonist	D1 potentiator
CCOC(=O)Cn1c(=O)oc2cc(S(=O)(=O)N3CCN(c4cccc(C)c4C)CC3)ccc21	n	n	n	n	n
O=C(NC(=S)Nc1ccc(Br)c(Cl)c1)C1CC1	-36	n	n	n	n
CCOC(=O)c1ccccc1NC(=O)NCc1cccn1Cc1ccc(F)cc1	n	n	n	n	n
Cc1ccc(C)c(C(C)NC(=S)NCc2ccc(F)cc2)c1 (stereo unspecified)	n	n	93	n	n
O=[N+]([O-])c1cccnc1N1CCN(c2ccc(F)cc2)CC1	n	36.8	n	n	n
CCN1CCN(C(=O)c2ccc(N3CC4CC(C3)c3cccc(=O)n3C4)c(NC(=O)c3cc(OC)cc(OC)c3)c2)CC1 (stereo unspecified)	n	n	n	n	n
CC(C)c1ccc(NC(=O)CN2C(=O)NC3(CCCC3)C2=O)cc1	n	n	n	n	n
COc1ccc(-c2noc(-c3ccc(NCc4ccco4)c([N+](=O)[O-])c3)n2)cc1	-32	n	n	n	n
COc1cc(OC)c(NC(=O)c2ccco2)cc1Cl	n	n	n	n	n
Cc1ccc2c(c1)c(N1CCCC1=O)c(C(=O)Nc1ccc(F)cc1F)n2C	n	n	n	n	n
C=CCn1c(SCC(=O)N2CCCC2=O)nc2sc(CC)cc2c1=O	n	n	n	n	n
O=C(COC(=O)c1ccc(CO)cc1)c1ccc(S(=O)(=O)N2CCCCC2)cc1	-32	n	n	n	n
O=C1Nc2ccccc2C12Nc1ccccc1-c1nc3ccccc3n12 (stereo unspecified)	n	n	37.1	n	n
CC(C)c1ccc(/C=C2\SC(=S)N(CC(=O)NCCCN3CCOCC3)C2=O)cc1	-35.5	n	n	n	n
CCN(CC)S(=O)(=O)c1ccc(N2CCN(CCO)CC2)nc1	-71	n	n	n	n
COc1ccc(-c2noc(CSc3nnc(-c4ccncc4)n3-c3ccc(OC)cc3)n2)cc1	n	n	n	n	n
CCCNC(=O)Nc1nc2ccccc2s1	-72.5	n	n	n	n
CC(C)CC(=O)Nc1c(C(=O)N2CCN(c3ccccc3)CC2)oc2ccccc12	n	n	n	n	n
COc1ccc(OC)c(NC(=O)Nc2ccc(Cl)cc2)c1	-43.1	n	n	n	n
N#C/C(=C/c1ccc(N2CCOCC2)o1)C(=O)Nc1ccccc1	n	n	215	90	n
Cc1cc(C)cc(NS(=O)(=O)c2ccc3c(c2)CCCN3C(=O)C2CCC2)c1	n	n	n	n	n
CN1CCN(C(CNC(=O)Nc2ccc(Cl)cc2)c2ccc(F)cc2)CC1 (stereo unspecified)	n	n	n	n	n
Cc1onc(-c2ccccc2Cl)c1C(=O)NCc1ccccn1	n	n	n	n	n
O=C1CCCC2=C1C(c1ccncc1)Nc1ccccc1N2 (stereo unspecified)	n	n	n	n	n
O=C(CNC(=O)c1ccc(Cl)cc1Cl)OCc1ccccc1	-31.9	n	n	n	n
SMILES	D1 antag	TRHR PAM	D1 agonist	TRHR agonist	D1 potentiator
Cc1cccc(S(=O)(=O)NC2CCN(C#N)C2)c1 (stereo unspecified)	n	n	n	n	n
O=C(Nc1nccs1)c1cn(-c2ccccc2)nc1-c1ccncc1	x	n	n	n	n
Nc1c(-c2n[nH]c(=S)n2-c2ccc(Cl)cc2Cl)cnn1-c1ccccc1	n	n	n	n	n
O=C(Oc1coc(CSc2ncccn2)cc1=O)c1ccco1	-33	n	n	n	n
N#C/C(=C(/O)COc1ccc(Cl)cc1)c1nc2ccccc2s1	n	n	n	n	n
C=C[C@@H]1c2ccccc2N(S(=O)(=O)c2ccc(C)cc2)[C@H](c2ccc(C(F)(F)F)cc2)C1(C#N)C#N	-31.6	n	n	n	n
COc1ccc(CCn2c(=O)c3cccnc3n(Cc3ccc([N+](=O)[O-])cc3)c2=O)cc1OC	-46	n	n	n	n
O=C(O)c1ccc(CNCc2c(Cl)cccc2Cl)cc1	-51	n	n	n	n
CCCC1C(C(=O)OCC)=C(C)NC(C)=C1C(=O)OCC	-50	n	n	n	n
Cc1cc(C)n(-c2nc3ccccc3nc2N2CCN(C(=O)c3ccc(Cl)cc3)CC2)n1	n	30.3	n	n	n
CC(=O)Nc1ccc(Sc2ncccc2C(=O)Nc2ccc(F)cc2)cn1	n	n	99	n	n
CC(=O)Nc1cccc2c1C(=O)N(c1ccccc1C)C2=O	n	n	n	n	n
CC1CCc2c(sc(NC(=O)CSc3ncn[nH]3)c2C#N)C1 (stereo unspecified)	n	n	n	n	n
COc1ccccc1CNc1ncc(-c2ccccc2)n1C	-49.3	n	n	n	n
CCOC(=O)C1CCCN(CC(=O)Nc2cc(C)cc(C)c2)C1 (stereo unspecified)	-40	n	n	n	n
COc1nc(-c2ccc(C)cc2)ccc1-c1noc(-c2cccnc2)n1	n	n	n	n	n
CCOc1ccc(NC(=O)Nc2cnccn2)cc1	n	36	n	n	n
CCOCCCNC(=O)CCc1nnc2ccc(N3CCN(c4cccc(OC)c4)CC3)nn12	n	n	n	n	n
COc1ccccc1NCC(O)COc1ccc(C(C)(C)C)cc1 (stereo unspecified)	n	n	n	n	n
Cc1ccc(OCCCN2CCOCC2)c([N+](=O)[O-])c1	n	31	n	n	n
CCOc1ccccc1NC(=O)CN1c2ccccc2S(=O)(=O)c2ccccc21	n	n	n	n	n
CCCOc1ccc(CN(C(=O)Cc2coc3ccc(CC)cc23)C2CCS(=O)(=O)C2)cc1 (stereo unspecified)	n	n	n	n	n
C=C[C@@H]1c2ccccc2N(S(=O)(=O)c2ccc(C)cc2)[C@H](c2ccccc2C(F)(F)F)C1(C#N)C#N	n	n	n	n	n
O=C(O)CCc1ccc(-c2cccs2)n1CC(=O)Nc1ccccc1C(F)(F)F	-38.8!	n	n	n	n
N#C/C(=C(/O)c1ccc(F)cc1)c1nc2ccccc2s1	n	n	n	n	n
SMILES	D1 antag	TRHR PAM	D1 agonist	TRHR agonist	D1 potentiator
CCN(C(=O)COC(=O)c1ccc(C=O)cc1)c1c(N)n(Cc2ccccc2)c(=O)[nH]c1=O	n	n	n	n	n
Cc1c(C(=O)N2CCN(S(C)(=O)=O)CC2)oc2ccccc12	n	n	n	n	n
O=C1COc2ccc(S(=O)(=O)Nc3ccc4c(c3)OCO4)cc2N1	-32	n	n	n	n
Cc1cc(-c2nnc(SCc3ccccn3)o2)no1	n	31	n	n	n
O=C(/C=C/c1ccccc1[N+](=O)[O-])N1CCN(c2ccccc2F)CC1	-67.9	n	n	n	n
O=C(O)/C=C/C(=O)N1CCN(c2cccc(Cl)c2)CC1	-41	n	n	n	n
